An excerpt weighted towards active compounds, which were near 3.8% of everything screened.
Nrf2 ARE act: qHTS of Nrf2 Activators; AREc32 ARE-luciferase reporter (MCF7-derived line), luminescence, 24 h; actives 0.31% (n = 410,000); Potency, µM (series often up to 46.1 µM), most hits filed as activators; note: nearly all actives have a fitted effect of over 65% in size
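Each well held 1000 AREc32 cells, which were incubated with compound for 24 hr at 37 deg C after overnight attachment, and ARE reporter activity was quantified by firefly luciferase luminescence.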
Nrf2 inh: Nrf2 qHTS screen for inhibitors; A549 ARE-Fluc reporter, luciferase luminescence, 18-24 h; Potency, µM (highest dose often 46 µM), usual class: inhibitors; actives 2.1% (n = 360,000); note: nearly all actives have a fitted effect of over 60% in size
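Two sequential reads on A549 ARE_Fluc cells exposed to compound for 18-24 h: a CellTiter-Fluor fluorescence read for viability, then a luciferase luminescence read for Nrf2/ARE activity.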
ELG1 repair inh: qHTS screen for small molecules that inhibit ELG1-dependent DNA repair in human embryonic kidney (HEK293T) cells expressing luciferase-tagged ELG1 | HEK293T ELG1-luciferase reporter, luminescence, 16 h; DNA damage induced by 5-fluorouridine | AID 504467, 2011 | Potency, µM (top dose mostly 46.1 µM), most hits filed as inhibitors | actives 2.3% (n = 330,000); note: nearly all actives have a fitted effect of over 55% in size
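HEK293T cells expressing luciferase-tagged ELG1 (2,000/well) received 5-Fluorouridine plus compound or DMSO for 16 hr at 37 °C. Luciferase was read by ONE-Glo luminescence after 30 min at room temperature.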
A549 viability: Nrf2 qHTS screen for inhibitors: counterscreen for cytotoxicity. A549 ARE-Fluc cells, CellTiter-Fluor viability, 18-24 h. Potency, µM (highest dose often 46 µM), most hits filed as inhibitors. actives 0.16% (n = 390,000). AID 504648, 2011
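A549 ARE_Fluc cells in 5% FBS OPTI-MEM were exposed to compounds in concentration-response for 18-24 h at 37 deg C. Viability was read by CellTiter-Fluor fluorescence (Ex 405/Em 525) after 30 min, before the luciferase read.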
IDH1 R132H inh: qHTS for Inhibitors of mutant isocitrate dehydrogenase 1 (IDH1): qHTS; Isocitrate dehydrogenase [NADP] cytoplasmic (Homo sapiens), O75874; Potency, µM (titrated, usually from 76.6 µM), hits mostly inhibitors; AID 602179, 2012; actives 0.093% (n = 390,000); IDH1-R132H enzyme, NADPH consumption, diaphorase/resazurin fluorescence; note: nearly all actives have a fitted effect of over 65% in size
Target sequence (O75874 whole entry R132H, stated change not applied): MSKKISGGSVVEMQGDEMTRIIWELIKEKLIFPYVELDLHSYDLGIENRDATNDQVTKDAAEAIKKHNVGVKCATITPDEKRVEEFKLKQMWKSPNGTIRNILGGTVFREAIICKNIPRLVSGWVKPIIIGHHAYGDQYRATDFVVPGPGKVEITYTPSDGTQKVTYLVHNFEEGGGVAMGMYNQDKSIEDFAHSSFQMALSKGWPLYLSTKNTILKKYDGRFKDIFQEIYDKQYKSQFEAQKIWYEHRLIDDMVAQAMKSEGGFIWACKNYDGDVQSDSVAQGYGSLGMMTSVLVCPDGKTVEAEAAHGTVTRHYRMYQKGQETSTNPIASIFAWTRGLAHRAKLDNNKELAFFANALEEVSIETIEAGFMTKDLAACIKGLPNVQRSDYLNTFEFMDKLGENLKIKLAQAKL
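IDH1-R132H (0.5 ug/mL) preincubated 30 min with compound, then NADPH (0.016 mM) and alpha-KG (2 mM) added; 80 min at RT, pH 7.5. Remaining NADPH coupled via diaphorase/resazurin to fluorescence (540/590 nm); concentration-response curves normalized to no-enzyme control.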
Numbers stand for hits; – = inactive; ? = inconclusive; · = not tested or not shown; ! = not confirmed by another sample; [ ] = remark or other dose. Calls come from the whole dose curve; as a rule, active = well fitted curve in the direction sought with a large enough effect; inconclusive = small, poorly fitted or top-dose-only effect, or another doubt; inactive = no such curve, though single readings can be large; an effect the other way counts as inactive or inconclusive.

SMILES	Nrf2 ARE act	Nrf2 inh	ELG1 repair inh	A549 viability	IDH1 R132H inh
CCc1nc(N2CCN(C(=O)c3ccco3)CC2)c2oc3ccccc3c2n1	–	?	?	–[1.84 µM]	–
CC1(C(=O)NS(=O)(=O)c2ccc(Cl)cc2)CCN1C(=O)C/C=C/c1ccccc1 (stereo not given)	–	·	·	·	·
O=C(Cn1cc(SCc2ccccc2F)c2ccccc21)N1CCCCCC1	–	?	·	–	–
CCC1CN(C(=O)NCc2ccc(C)cc2)c2cc(C)ccc2O1 (stereo not given)	–	20.6µM!	–	?	–
Cc1ccccc1Nc1c(-c2cccc(N(C)C)c2)nc2ccc(Br)cn12	–	–	·	–	–
COc1cccc(-c2csc(N3CCN(C(=S)NCC(C)C)CC3)n2)c1	–	18.4µM	?	–	–
Clc1ccccc1-c1nnc2sc(-c3ccncc3)nn12	–	–	?	–	–
COC(=O)/C(C#N)=C/c1c(N2CCN(c3ccccc3)CC2)nc2ccccn2c1=O	–	–	–	–	–
O=C(/C=C/Nc1ccccc1C(F)(F)F)c1ccco1	1.8µM	?	?	–	–
Cc1cc(C(=O)COC(=O)c2cccc(O)c2)c(C)n1C1CC1	–	13µM	?	–	–
CCN(c1ccccc1)S(=O)(=O)c1nnc(NC(=O)COc2ccc(OC)cc2)s1	–	?	·	–	–
c1ccc(-c2ccc(-c3nc(-c4ccncc4)no3)cc2)cc1	–	?	?	–	–
COC(=O)C1CN(Cc2ccccc2)C(=O)C1=O (stereo not given)	–	–	·	–	–
CC1CCN(S(=O)(=O)c2ccc3c(ccn3CC(=O)NCc3ccccc3F)c2)CC1	–	–	·	–	–
O=C(c1ccc(Br)o1)N1CCN(c2ccc3nnc(-c4ccccc4)n3n2)CC1	–	–	?	–	–
O=C(c1ccc(Cl)c(Cl)c1)N1CCC(=O)N(C(COCc2cccc(C(F)(F)F)c2)Cc2ccccc2)CC1 (stereo not given)	–	21µM	?	?	–
Cc1ccc(C2=CC(c3ccccc3F)n3c(nc4ccccc43)N2)cc1C (stereo not given)	–	·	·	–	–
Cc1nc(N2CCCCCC2)c2ccccc2n1	–	18µM	?	–	–
Cc1ccc(C(C)C)cc1NC(=O)Nc1ccc([N+](=O)[O-])cc1	–	20.6µM	?	?	–
COc1cc([N+](=O)[O-])cc(/C=N/NC(=O)c2ccc(C)nc2)c1O	–[9.22 µM]	?	–	?	–
O=C(N[C@@H]1C/C=C\C[C@@H](CC(=O)N(CCO)Cc2ccccc2)C(=O)NC[C@H](c2ccccc2)OC1=O)OCC1c2ccccc2-c2ccccc21	–	?	14.6µM	–	–
COC(=O)c1cccc(NC(=O)c2cc(OC)c(OC)c(OC)c2Br)c1	–	–	12µM	–	–
COc1cc(C#Cc2c(-c3cncn3C)n(C)c3ccc(-c4cc(OC)c(OC)c(OC)c4)cc23)cc(OC)c1	–	?	5.2µM	–	?
Cc1ccc(NC(=S)NNc2ncc(C(F)(F)F)cc2Cl)c(C)c1	–	?	21µM	–	–
CC(C)Cc1nc(N2CCN(C(=O)c3ccccc3)CC2)c(C#N)c2c1CCC2	–	23µM	?	·	–
SMILES	Nrf2 ARE act	Nrf2 inh	ELG1 repair inh	A549 viability	IDH1 R132H inh
CN(C)c1ccc(CNC(=O)Cc2ccc(NC(=O)N3CCCCc4ccccc43)cc2)cc1	–	?	·	–	–
COCCCNC(=S)NNC(=O)C1CC1c1ccc(C(C)(C)C)cc1 (stereo not given)	–	21µM	?	–	–
COc1ccc(NC(=O)c2cc(-c3ccccn3)nc3ccccc23)c(OC)c1	–	–	8.2µM	–	–
O=C(COc1ccc(Cl)cc1)NCC(c1ccco1)S(=O)(=O)c1ccc(Cl)cc1 (stereo not given)	–	·	·	–	–
CC(=O)c1c(C)[nH]c(C(=O)CN2CCN(S(=O)(=O)c3ccccc3F)CC2)c1C	–	26µM	12µM	–	–
O=C(CCc1nc2ccccc2[nH]1)N1CCN(C(=O)c2ccco2)CC1	–	–	–	–	–
Cc1cc(C(F)F)n2nc(C(=O)Nc3sc4c(c3C(N)=O)CCC4)nc2n1	–	–	?	–	–
COc1cc(/C=C/c2[nH]c(=O)[nH]c(=O)c2[N+](=O)[O-])cc([N+](=O)[O-])c1O	–	–	–	16.4µM	–
CCn1c(=O)n(CC)c2cc(S(N)(=O)=O)c(C)cc21	–	?	–	–	–
O=C1CCCCC1C(O)(C(=O)c1ccccc1)c1ccccc1 (stereo not given)	–	·	·	·	–
O=C(N/N=C/c1ccc([N+](=O)[O-])o1)c1ccc(NS(=O)(=O)c2cccs2)cc1	–	?	21µM	–	–
O=C(CN1CCCCC1)Nc1cc(Cl)ccc1Oc1ccccc1	–	?	?	–	–
Cc1cccc(-c2cc3nc4c(c(N5CCCC(O)C5)n3n2)CCC4)c1 (stereo not given)	–	?	16.4µM	–	–
COc1cccc(NC(=O)c2cc(C(=O)Nc3cccc(OC)c3)n(C)n2)c1	–	?	13µM	–	–
c1ccc(-n2cnc3ccccc32)cc1	–	–	?	–	–
COc1cc(OC)c(OC)cc1/C=C1\CCC(C2CCCC2)C1=O (stereo not given)	–	–	7.3µM	–	–
COc1nc(OC)nc(N2CCC(C(=O)NCc3ccco3)CC2)n1	–	–	–	–	–
COC(=O)c1oc(-c2ccc(Cl)cc2)nc1C	–	?	?	–	–
Cc1nc(N2CCN(Cc3ccc(Cl)cc3)CC2)c2oc3ccccc3c2n1	–	?	18.3µM	–	–
COc1cccc(-c2csc(N3CCN(C(=O)Nc4ccc(Cl)cc4)CC3)n2)c1	–	14.6µM	?	?	–
O=C(Nc1ccc2ccccc2n1)c1ccccc1Br	11µM	?	?	–	–
Cc1ccc(-n2ncc3c(N4CCN(Cc5ccccc5)CC4)ncnc32)cc1	–	·	·	–	–
CCCN1C(=O)/C(=C2/C=Cc3ccccc3N2CC)SC1=S	–	–	–	15µM	–
Cc1ccc(-c2cc(C(=O)N3CCN(c4ccccc4)CC3)c3ccccc3n2)cc1C	–	·	·	–	–
O=C(c1ccco1)n1nc(-c2ccc(Cl)cc2)nc1NCc1ccc(F)cc1	–	–	·	–	–
O=C(NCc1cccnc1)c1csc([C@@H]2O[C@H](CO)[C@H](O)[C@H](O)[C@H]2O)n1	–[9.22 µM]	·	·	·	·
COc1ccc(CCNC(=O)c2ccc(CNc3nc(=S)[nH]c4ccccc34)cc2)cc1OC	–	?	15µM	–	–
FC(F)(F)c1cc(-c2ccco2)nc(NCc2ccco2)n1	10µM	–	–	–	–
Cc1ccccc1S(=O)(=O)Cc1ccc(C(=O)N2CCN(c3cccc(C)c3C)CC2)o1	–	10µM	7.3µM	?	–

High-throughput results: PubChem, National Center for Advancing Translational Sciences (NCATS)
